Screen size: about 96,000 compounds; about 20,000 (21%) were called active. The list is a sample of the results. Unmarked numbers belong to inactive results.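 Rule for the calls: active = CYP2C19 inhibition above a set limit at 5 µM in the primary screen (cut at about 50% in these data); inactive = the rest.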

The target in the test is Cytochrome P450 2C19 (Homo sapiens) (UniProt P33261). Kind of test: blockers of cytochrome P450 2C19 activity – biochemical, luminescence, ADME assay, primary screen (AID 778).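 Note: plate controls were negative control wells for no effect and 2.5 mM tranylcypromine positive control for full effect.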 As to conditions: CYP2C19 Supersomes, luciferin-H EGE luminescence, 30 min; at 5 µM; hits give high values.
Cytochrome P450 2C19 (Homo sapiens), sequence (P33261 whole entry, looked up): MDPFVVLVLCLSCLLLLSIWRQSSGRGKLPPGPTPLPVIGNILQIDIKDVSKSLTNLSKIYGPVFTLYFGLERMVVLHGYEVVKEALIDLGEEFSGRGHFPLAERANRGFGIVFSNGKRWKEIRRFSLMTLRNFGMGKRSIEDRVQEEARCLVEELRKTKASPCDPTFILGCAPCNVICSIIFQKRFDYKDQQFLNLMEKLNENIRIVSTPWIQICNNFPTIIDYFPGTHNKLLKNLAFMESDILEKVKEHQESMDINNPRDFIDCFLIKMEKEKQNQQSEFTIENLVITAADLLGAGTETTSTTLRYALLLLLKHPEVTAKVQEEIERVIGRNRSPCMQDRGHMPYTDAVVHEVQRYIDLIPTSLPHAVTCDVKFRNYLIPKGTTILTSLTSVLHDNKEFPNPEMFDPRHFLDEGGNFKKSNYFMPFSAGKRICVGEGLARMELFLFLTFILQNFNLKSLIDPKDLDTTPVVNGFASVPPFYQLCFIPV
As for `COc1cc(C(=S)N2CCOCC2)cc(OC)c1OC(=O)c1cc([N+](=O)[O-])cc([N+](=O)[O-])c1`, the inhibition was -1.3%.

As for `COc1ccccc1C(=O)Nc1ccc(NC(=O)c2ccco2)c(C)c1`, the inhibition was 45.5%.

As for `CCc1ccc(N2CC(C(=O)NC3=NCCS3)CC2=O)cc1` (configuration not stated), the inhibition is -1.1%.

`CCCc1nc(SCC(=O)Nc2ccccc2OC)c2c(=O)n(C)c(=O)n(C)c2n1`: the inhibition was 41%.

On to `CC1(C)CC(=O)NC=C(c2ccccc2)C1`, for which the inhibition was 23.8%.

With `O=C(CC(Cc1ccccc1)C(=O)O)NCCc1ccc2c(c1)OCO2` (configuration not stated), the inhibition was 4%.

Regarding `O=C(Nc1ccc2c(c1)OCCO2)c1ccncc1`, the inhibition was 76.5% (active).

Regarding `CCOC(=O)c1cc(C)sc1NC(=O)C1CCC1`, the inhibition is 54.6% (active).

For `COc1ccc(NC(=O)CSc2nnc(-c3cccs3)n2Cc2ccco2)cc1OC`, the inhibition is 35.6%.

For `COC(=O)c1ccc(/C=N\n2c(C)nnc2C)cc1`, the inhibition was 8.4%.

As for `O=C(C(NS(=O)(=O)c1cccc2nsnc12)c1ccccc1)N1CCN(c2ccccn2)CC1` (configuration not stated), the inhibition was 35.6%.

`COc1cc(/C=N/O)cc(Br)c1OS(=O)(=O)c1ccc(C)cc1`: the inhibition was 73.4% (active).

On to `CCOc1ccccc1Nc1nnc(SCC(=O)Nc2cc(C)on2)s1`, for which the inhibition is 9.6%.

For `O=C(Nc1cccc2cccnc12)c1cccc(N2C(=O)CCC2=O)c1`, the inhibition is 22.2%.

On to `CC(=O)c1cc(NC(=O)c2ccccc2)c(=O)oc1/C=C/N(C)C`, for which the inhibition was 0.3%.

On to `c1ccc(CCn2nnnc2CN2CCN(C3CCCC3)CC2)cc1`, for which the inhibition was -12%.

Consider `CCCCCCOc1ccc(OC(=O)c2cccnc2)cc1`, for which the inhibition is 20.8%.

On to `CC(C)c1cc(C(=O)O)on1`, for which the inhibition was -10.8%.

Turning to `O=C(COc1ccc2c(C(F)(F)F)cc(=O)oc2c1)Nc1ccc2c(c1)OCCO2`, the inhibition is -8.9%.

Consider `CC12CCC(C(=O)N3CCN(c4ncccn4)CC3)(c3nc4ccccc4nc31)C2(C)C` (configuration not stated), for which the inhibition was 31.7%.

Regarding `Cc1ccc(SCC(=O)NC(=O)NCc2ccco2)c(C)c1`, the inhibition is 27%.

For `CCCCOC(=O)Cn1c(=N)n(CCN(CC)CC)c2ccccc21`, the inhibition is -29.6%.

Consider `COc1ccc(N(CC(=O)N/N=C/c2cccs2)S(=O)(=O)c2ccc(OC)c(OC)c2)cc1`, for which the inhibition is 99.3% (active).

`C=C(C)Cn1c(N2CCN(CC)CC2)nc2c1c(=O)[nH]c(=O)n2C`: the inhibition was -24.3%.

`CCS(=O)(=O)Nc1cc(C(=O)OC)ccc1C(=O)OC`: the inhibition is 49.8%.

Take `CCOc1cccc(-n2nnnc2-c2ccc(OC)cc2)c1`: the inhibition is 100% (active).

As to `COCCOCCn1cnc2ccccc21`, the inhibition was -2.7%.

With `Cc1cc(C)c2c(c1)cc(C)c1nnc(SCC(=O)Nc3cc(C)on3)n12`, the inhibition was 12.6%.

As to `Cc1nc2ncnn2c(C)c1CCC(=O)N1CCN(C(=O)c2ccco2)CC1`, the inhibition is -9.1%.

With `CN(CCO)Cc1csc2ccc(Br)cc12`, the inhibition was -8.9%.

For the compound `CCOC(=O)N1CCC(Nc2c(NCCN3CCN(c4cccc(Cl)c4)CC3)c(=O)c2=O)CC1`, the inhibition is 2.4%.

For the compound `Brc1ccc(/C=N/N2CCN(C3c4ccccc4-c4ccccc43)CC2)s1`, the inhibition was 11.5%.

As to `Cc1cc(Nc2ccccc2)nc(N)n1`, the inhibition was -8.2%.

`Cc1ccccc1OCC(=O)Nc1ccc(N2CCN(C(=O)C(C)C)CC2)c(Cl)c1`: the inhibition was 42.7%.

Turning to `COc1ccc(CNC(=O)c2cc3c(=O)n4ccccc4nc3n(CC3CCCO3)c2=N)cc1` (configuration not stated), the inhibition was 6.2%.

As to `Cc1cc(C)nc(N2CCN(c3ncnc4c3oc3ccccc34)CC2)n1`, the inhibition was -16.1%.

As to `Cc1cc(C(=O)Nc2c(C)n(C)n(-c3ccccc3)c2=O)cs1`, the inhibition is -14%.

Regarding `O=C(N/N=C/c1ccsc1)c1cc(O)cc(O)c1`, the inhibition was 7%.

`COC(=O)CCNc1ccc2c(c1)OCCO2`: the inhibition is 24.9%.

Consider `N#CC(=C1SC=CS1)c1nc(-c2ccccc2)cs1`, for which the inhibition is 65.1% (active).

Turning to `c1ccc(CCC2=NCCn3cccc32)cc1`, the inhibition was 10.1%.

For `O=C(N/N=C/C=C/c1ccccc1)C1CC1(c1ccccc1)c1ccccc1` (configuration not stated), the inhibition is -19.2%.

As for `CC1(C)SC2c3ccccc3C(=O)N2[C@@H]1C(=O)NCc1ccco1` (some centres not stated), the inhibition is 62.8% (active).

Take `CCc1c(-c2ccccc2)nc(N)c(C#N)c1-c1cccs1`: the inhibition was 2.8%.

For `O=C1c2oc3ccc(Br)cc3c(=O)c2C(c2cccc(F)c2)N1CCO` (configuration not stated), the inhibition was 40.4%.

`CCn1c(NC(=O)c2ccccc2)c(-c2cccs2)c(=O)c2ccccc21`: the inhibition is -4.5%.

As for `COc1ccc(CCNC(=O)C2CCCN(Cc3nc(-c4cccc(Cl)c4)oc3C)C2)cc1OC` (configuration not stated), the inhibition was 87.1% (active).

Take `O=S(=O)(O)c1nc2ccccc2n1Cc1ccc(Cl)cc1Cl`: the inhibition was 11.3%.

For the compound `O=C(Nc1nnc(SCc2ccccc2)s1)c1ccco1`, the inhibition was 2.5%.

For the compound `C[C@H](NC(=O)NCCc1ccccc1)C(=O)O`, the inhibition is -17.1%.

As to `CCOC(=O)C1=C(CNC2CCCCC2)NC(=O)NC1c1cc(C)ccc1C` (configuration not stated), the inhibition was 97.1% (active).

For the compound `O=C(Nc1ccc(Br)c2cccnc12)c1ccc(Cn2cc([N+](=O)[O-])cn2)o1`, the inhibition was 20.2%.

In the case of `COc1ccc(OC)c(C2N(c3ccccn3)C(=O)C3CCCN32)c1` (configuration not stated), the inhibition is -2.4%.

As for `O=C(CCC(=O)N1CCN(S(=O)(=O)c2ccccc2)CC1)NC1CCCc2ccccc21` (configuration not stated), the inhibition was 17.7%.

Take `Fc1ccc(-n2c(Cc3ccccc3)nnc2SCc2nc(-c3ccc(Cl)cc3)no2)cc1`: the inhibition was 80% (active).

Turning to `COC(=O)c1cc(C(=O)CSc2nc(C)cc(C)n2)ccc1O`, the inhibition was 23.3%.

On to `O=C(COc1cc(Cl)c(Cl)cc1Cl)NC(=O)NC1CCCC1`, for which the inhibition is -6.2%.

For the compound `COc1ccc(C2=NOC3(CC(=O)N(c4ccc(C)cc4)C3=O)C2)cc1` (configuration not stated), the inhibition is -13.3%.

Regarding `Cc1cccc2cc(C#N)c(N3CCCC3)nc12`, the inhibition is 1.4%.

Regarding `O=C(NCc1ccccn1)c1c(O)c2c([nH]c1=O)CCCC2`, the inhibition was 11.7%.

Regarding `CCCc1[nH]nc2c1C(c1ccc(OC)c(Cn3nc(C)c(Br)c3C)c1)C(C#N)=C(N)O2` (configuration not stated), the inhibition is 8%.

Regarding `O=S(=O)(c1cccs1)N1CCc2ccccc2C1`, the inhibition is 78% (active).

Regarding `CCC(=O)N(Cc1cc2cc(OC)ccc2[nH]c1=O)c1ccccc1C`, the inhibition is 21.8%.

For the compound `Cn1nc(-c2ccccc2)c(-c2nc(-c3ccc(Cl)cc3)no2)c1Cl`, the inhibition was -16.4%.

Turning to `CCCCSc1[nH]c(=O)c(C(=O)OCC)cc1C#N`, the inhibition is 3.8%.

On to `COc1ccccc1OCCC(=O)OCC(=O)NC(=O)NC(C)(C)C`, for which the inhibition is 14.2%.

As for `COc1ccc2c(Cl)c(C(=O)NCc3ccco3)sc2c1`, the inhibition is 18.6%.

Turning to `COc1ccc(NC(=O)c2c(SC)nsc2SC)cc1`, the inhibition is 7.1%.

For `CCOc1c(OC)cc(C2C(C#N)=C(N)Oc3n[nH]c(-c4ccncc4)c32)cc1OC` (configuration not stated), the inhibition is -7%.

On to `CCc1cc(=O)oc2cc(C)cc(OC(C)C(=O)O)c12` (configuration not stated), for which the inhibition is -4.4%.

For `CC1Cc2cc(/C(O)=C3\C(=O)C(=O)N(CCN4CCOCC4)C3c3ccccc3F)ccc2O1` (configuration not stated), the inhibition was -2.6%.

Turning to `O=C(O)CSc1nccn1-c1cccc(Cl)c1`, the inhibition is 43.9%.

With `Cc1ccc2c(c1)N(C(=O)CCC(=O)N1CCc3ccccc3C1)CCO2`, the inhibition was 39.4%.

Consider `O=C(Cc1ncc(C(F)(F)F)cc1Cl)Nc1cccc(Br)c1`, for which the inhibition is 55.7% (active).

Consider `COc1ccc2nc(NC(=O)c3ccc(Br)s3)sc2c1`, for which the inhibition is 6.2%.

Consider `O=C(CN1C(=O)CC(c2ccccc2)=Nc2ccccc21)NC1CCCCC1`, for which the inhibition is 52.2% (active).

As to `CCOC(=O)C(Sc1ncc(C#N)c(N)n1)C(C)C` (configuration not stated), the inhibition was 52.1% (active).

As to `COc1cc(-c2nnc(Cn3cc(C(F)(F)F)ccc3=O)o2)cc(OC)c1OC`, the inhibition was 8.6%.

As for `CC(=O)NCCc1ccc(S(=O)(=O)N(C)C2CCS(=O)(=O)C2)cc1` (configuration not stated), the inhibition is -2.2%.

Consider `Cc1ccc(-n2c(SCC(=O)Nc3ccc4c(c3)OCO4)nnc2-c2ccoc2C)cc1`, for which the inhibition is -13%.

Turning to `O=C(Cc1c(O)c2ccccc2[nH]c1=O)NCc1ccccc1`, the inhibition was 4.1%.

Turning to `Cc1noc(COc2ccccc2OCC(O)CNC(C)(C)C)n1` (configuration not stated), the inhibition was -7.7%.

For the compound `CC(C)(O)C#Cc1ccc(C(=O)N2CCC(C(N)=O)(N3CCCCC3)CC2)cc1`, the inhibition was 14.8%.

As to `COC(=O)CNC(c1ccccc1Cl)c1cc(Br)ccc1NC(=O)CCN1CCOCC1` (configuration not stated), the inhibition was -3.3%.

Turning to `O=S1(=O)C=C(SCCN2CCCC2)c2ccccc21`, the inhibition was 28.3%.

Take `CC12c3ccccc3C(c3ccccc31)C1C(=O)N(Cc3cccnc3)C(=O)C12` (configuration not stated): the inhibition is 81.2% (active).

Regarding `COc1ccc(-c2nc(SCC(=O)N3CCOCC3)n[nH]2)cc1`, the inhibition was 1%.

For `CCN1C(=O)/C(=C2/Sc3ccccc3N2CCCS(=O)(=O)O)SC1=S`, the inhibition is 0%.

Take `O=C1c2ccccc2NC(c2ccc(-c3cccc(Cl)c3)o2)N1O` (configuration not stated): the inhibition was 22.2%.

Turning to `CC(=O)c1c(C)c[nH]c1C`, the inhibition was -14.8%.

For the compound `CCC(Oc1ccccc1)C(=O)NCc1cccnc1` (configuration not stated), the inhibition is 67.7% (active).

Regarding `COc1cccc(C(=O)Nc2ccc(NC(=O)c3ccco3)cn2)c1`, the inhibition was 38.7%.

As for `CCOC(=O)C1=C(c2ccccc2)N=C2SCC(=O)N2C1c1ccc(O)c(OC)c1` (configuration not stated), the inhibition is 79.4% (active).

As to `CC(=O)c1c(C)[nH]c(C(=O)NCc2ccc(C)cc2)c1C`, the inhibition was 43.8%.

As for `CC(C)COC(=O)C1C2C=CC3(CN(C(C)c4ccc(Br)cc4)C(=O)C13)O2` (configuration not stated), the inhibition was 31%.

On to `Cc1cc(=O)oc(C)c1C(=O)N1CCCCC1`, for which the inhibition is 20.5%.

For the compound `CCc1nnc(NC(=O)CCC(=O)O)s1`, the inhibition was -16.3%.

Broadly, the inhibition is the relative decrease from the control value, in per cent.

Values taken from PubChem BioAssay AID778 (Sanford-Burnham Center for Chemical Genomics, 2007).
